The campaign covered roughly 1,300 compounds. About 25 (2%) were called active. No rule for the calls is given here. What follows is part of a selection rich in actives, with near analogues and random picks from the rest.
Target: Estrogen receptor (Homo sapiens) (UniProt P03372)
Test: blockers of coactivator recruitment to ERα – biochemical, LOPAC library, TR-FRET, primary screen (AID 694);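 also: receptor was agonist-bound with estradiol present during the assay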
Details: TR-FRET ERalpha-coactivator peptide binding, stronger effect = higher value

Chain of Estrogen receptor (Homo sapiens) (P03372 whole entry, looked up): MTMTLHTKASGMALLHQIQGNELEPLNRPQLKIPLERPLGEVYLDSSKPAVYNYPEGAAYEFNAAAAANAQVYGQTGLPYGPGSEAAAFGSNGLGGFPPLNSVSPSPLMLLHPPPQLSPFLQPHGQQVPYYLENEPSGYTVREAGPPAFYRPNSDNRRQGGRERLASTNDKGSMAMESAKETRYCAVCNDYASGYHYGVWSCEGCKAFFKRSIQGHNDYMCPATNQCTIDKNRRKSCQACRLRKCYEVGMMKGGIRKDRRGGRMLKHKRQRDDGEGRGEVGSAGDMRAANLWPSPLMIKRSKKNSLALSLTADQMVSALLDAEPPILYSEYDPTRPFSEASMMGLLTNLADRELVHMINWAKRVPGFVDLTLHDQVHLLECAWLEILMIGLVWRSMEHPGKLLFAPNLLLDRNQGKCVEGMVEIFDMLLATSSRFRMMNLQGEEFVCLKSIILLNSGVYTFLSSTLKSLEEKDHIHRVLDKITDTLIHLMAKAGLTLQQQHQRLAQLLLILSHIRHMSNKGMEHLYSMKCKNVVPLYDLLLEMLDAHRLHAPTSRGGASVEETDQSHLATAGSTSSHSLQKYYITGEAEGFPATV

| Structure (SMILES) | inhibition (at 45 µM) | inhibition (inhibition, at 15 µM) [%] |
| --- | --- | --- |
| N.N.N.N.N.N.N.N.N.N.N.N.N.N.O.O.[Cl-].[Cl-].[Cl-].[Cl-].[Cl-].[Cl-].[Ru+4].[Ru+5].[Ru+5] | 100% [fluorescence artefact?] (active) | 99.8 |
| Oc1cc(O)cc(/C=C/c2ccc(O)c(O)c2)c1 | 70.5% (inactive) | 32.3 |
| Cc1cc2c(cc1Cl)N(C(=O)Nc1ccnc3ccccc13)CC2 | -4.11% (inactive) | 1.97 |
| COc1cc(C(O)C(=O)O)ccc1O (stereo unspecified) | -7.3% (inactive) | 0.57 |
| CN(CCOc1ccc(C[C@H](Nc2ccccc2C(=O)c2ccccc2)C(=O)O)cc1)c1ccccn1 | 2.05% (inactive) | 2.17 |
| Nc1ncn([C@@H]2O[C@H](CO)[C@@H](O)[C@H]2O)c(=O)n1 | -1.93% (inactive) | -4.32 |
| OC[C@H]1O[C@@H](n2cnc3c(N[C@H]4CC5CCC4C5)ncnc32)[C@H](O)[C@@H]1O (stereo partly specified) | -7.11% (inactive) | -3.27 |
| Oc1cc(O)c2c(c1)O[C@H](c1ccc(O)c(O)c1)[C@@H](O)C2 | 26.6% (inactive) | 10.3 |
| COc1cc(=O)n(C)c2c(OCC(O)C(C)(C)O)cccc12 (stereo unspecified) | -4.43% (inactive) | 3.61 |
| Cc1nc(N=Nc2ccc(S(=O)(=O)O)cc2S(=O)(=O)O)c(COP(=O)(O)O)c(C=O)c1O | -1.62% (inactive) | 2.87 |
| COc1ccccc1N1CCN(CCCNc2c(C)c(=O)n(C)c(=O)n2C)CC1 | -0.24% (inactive) | 1.69 |
| CCCCCC(O)CCCC(=O)O (stereo unspecified) | -5.09% (inactive) | 11.3 |
| CN(C)CCCO[C@@H]1[C@H]2OC(C)(C)O[C@H]2O[C@@H]1C(O)CO (stereo partly specified) | 6.83% (inactive) | -5.23 |
| COc1ccc(/C=C/C(=O)Nc2ccccc2C(=O)O)cc1OC | 3.42% (inactive) | 4.38 |
| COc1ccccc1N1CCN(CCCNc2cc(=O)n(C)c(=O)n2C)CC1 | 4.48% (inactive) | 2.87 |
| OCCN1CCN(CC/C=C2/c3ccccc3Sc3ccc(C(F)(F)F)cc32)CC1 | 3.87% (inactive) | 3.25 |
| Cc1cc(N)c2ccccc2[n+]1CCCCCCCCCC[n+]1c(C)cc(N)c2ccccc21 | 19.8% (inactive) | 30.1 |
| COc1ccc2[nH]c(I)c(CCNC(C)=O)c2c1 | -2.05% (inactive) | -4.11 |
| CCCCC#Cc1nc(N)c2ncn([C@@H]3O[C@H](C(=O)NCC)[C@@H](O)[C@H]3O)c2n1 | -0.57% (inactive) | 5.8 |
| CCOC(=O)Nc1ccc(NCc2ccc(F)cc2)nc1N | -2.33% (inactive) | -0.39 |
| CCCc1c(OCCCOc2ccc(OCC(=O)O)cc2)ccc(C(C)=O)c1O | -1.06% (inactive) | 5.6 |
| CCCCCCC/C=C\CCCCCCCCC(=O)O | 63.2% (inactive) | 46.6 |

| Structure (SMILES) | inhibition (at 45 µM) | inhibition (inhibition, at 15 µM) [%] |
| --- | --- | --- |
| Cc1scc2c1N(C(=O)CN1CCN(C)CC1)c1ccccc1NC2=O | -3.58% (inactive) | -4.27 |
| Cn1c(=O)c2[nH]c(C3CCCC3)nc2n(C)c1=O | 1.28% (inactive) | -1.01 |
| C[C@@H](Oc1ccc(Oc2cnc3ccc(Cl)cc3n2)cc1)C(=O)O | -0.82% (inactive) | -2.92 |
| C[n+]1cc2c3c(ccc2c2ccc4cc5c(cc4c21)OCO5)OCO3 | 7.36% (inactive) | 3.96 |
| Nc1nc2c(ncn2COC(CO)CO)c(=O)[nH]1 | -3.37% (inactive) | -1.7 |
| CC(C)(C)c1onc(OCP(=O)(O)O)c1CC(N)C(=O)O (stereo unspecified) | -28.3% (inactive) | -2.65 |
| NCCSSCCN | -10.9% (inactive) | -6.09 |
| NCCNC(=O)c1ccc(Cl)cc1 | -1.66% (inactive) | 0.74 |
| O=c1[nH]c2cc(Cl)c(Cl)cc2[nH]c1=O | -4.07% (inactive) | 3.65 |
| COc1cc(/C=C(\C#N)C(=O)c2ccc(O)c(O)c2)cc(I)c1O | 28.7% (inactive) | 13.7 |
| C[N+](C)(C)CCOC(=O)CCC(=O)OCC[N+](C)(C)C | -6.43% (inactive) | 0.18 |
| O=c1c(O)c(-c2ccc(O)c(O)c2)oc2cc(O)cc(O)c12 | 59.6% (inactive) | 26.6 |
| COC(=O)[C@H](NC(=O)c1cc(-c2ccccc2)nc2ccccc12)c1ccccc1 | 1.85% (inactive) | 2.38 |
| CCNC(=O)C1OC(n2cnc3c(NCc4ccccc4)ncnc32)C(O)C1O (stereo unspecified) | -1.65% (inactive) | 1.9 |
| COc1ccc(CCNC[C@@H](O)c2ccc(O)cc2)cc1OC | 1.27% (inactive) | 1.3 |
| O=c1cc(O)cc(/C=C/c2ccc(O)c(O)c2)o1 | 5.73% (inactive) | 4.2 |
| COc1ccc2c(c1)c(CC(=O)N1CCOCC1)c(C)n2C(=O)c1ccc(Cl)cc1 | 2.58% (inactive) | 0.53 |
| N=c1ccn2c(n1)OC1[C@@H](O)[C@@H](CO)O[C@H]12 (stereo partly specified) | -2.34% (inactive) | 1.25 |
| CC(C)C[C@H](N)CSSC[C@@H](N)CC(C)C | 0.5% (inactive) | -0.82 |
| CC(C)C[C@H](NC(=O)[C@@H](O)[C@H](N)Cc1ccccc1)C(=O)O | -3.72% (inactive) | 0.08 |
| COc1cc2c(cc1O)CC[C@@H]1[C@@H]2CC[C@]2(C)[C@@H](O)CC[C@@H]12 | 1.97% (inactive) | 3.36 |
